This is part of a sample that, as a whole, favours compounds with a hit. Of some 83,000 tested, about 20% had one in any assay.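 How to read the values: 0–100, growth inhibition (40 = 60% inhibited); 0, no net growth; -100 to 0, cell death (-40 = 40% of starting cells died; -100 = all dead).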 Unmarked numbers belong to inactive results. The source made the active and inactive calls. Rule for the calls: active = growth percent below 10; inactive = the rest.

The test system of this assay is HL-60(TB) leukemia. Put plainly: NCI-60 one-dose screen, 48 h (100 = growth as untreated, 0 = no growth, -100 = all killed). The note with it: 10 µM unless noted.
As for `CC(C)(C)c1ccc(S(=O)(=O)Oc2ccc(-c3sc4cc(OS(=O)(=O)c5ccc(C(C)(C)C)cc5)ccc4c3C(=O)c3ccc(OCCN4CCCCC4)cc3)cc2)cc1`, the growth was 95.3%.

As for `O=[N+]([O-])/C(=C\c1ccco1)c1ccccc1Cl`, the growth is 81.6%. For `CCN1C(=O)N(CC)C2C1N=C(SCc1ccc(Cl)cc1)N2/N=C/C=C/c1ccccc1OC` (stereo not given), the growth was 37.9%. In the case of `O=C1CCCC=CC[C@H]2C=C(Cl)C(=O)C2=CC[C@H](CCCCC(F)(F)F)OC(=O)CCCC=CC[C@H]2C=C(Cl)C(=O)C2=CC[C@H](CCCCC(F)(F)F)OC(=O)CCCC=CC[C@H]2C=C(Cl)C(=O)C2=CC[C@H](CCCCC(F)(F)F)O1`, the growth was 27.6% [6.25 µM]. For `CCN(CC)c1ccc(/C=C/C2=[N+](C)c3ccccc3C2(C)C)c(C)c1` the value was -34.7% (active). Then `CC(/C=C/C=C(\C)[C@H](O)[C@H](C)C(=O)O[C@H]1C[C@H](C)C=C2C=C[C@@]3(C)O[C@@H](O)CC(=O)[C@]3(C)[C@H]21)=C\C=C\C(=O)O`, with 34%; and `O=CNc1ccc2c(c1)Cc1cc([N+](=O)[O-])ccc1-2`, with 17.7%; and `C[n+]1c2ccccc2nc2c(N)cc(N)cc21`, with 74.7%. With `Cc1ccc(NC(=O)c2ccc(CN3CCN(C)CC3)cc2)cc1Nc1nc(-c2cccnc2)cs1`, the growth is 57.9%. Then `COc1cc(Nc2ncccc2NC(=O)c2cn(Cc3cccc(Oc4ccccc4)c3)nn2)cc(OC)c1`, with 64.6%; and `O=C1CC(c2ccc(Cl)cc2)c2ncn(-c3cccc(Cl)c3)c2N1` (stereo not given), with -4.87% (active). Then `CC(=O)OC(C(=O)O)c1ccccc1` (stereo not given), with 3.72% (active). For `N#CC(C#N)=Cc1cc2ccccc2nc1Oc1ccc(C(F)(F)F)cc1` the value was 78.4%. Turning to `C=C1C(=O)O[C@H]2[C@H]1CC/C(Cn1cc(-c3ccc(N)cc3)nn1)=C\CC[C@@]1(C)O[C@@H]21`, the growth is -27.9% (active). Turning to `COc1ccc(-c2ccc3c(N4CCOC[C@@H]4C)nc(N4CCOC[C@@H]4C)nc3n2)cc1CO`, the growth is 22.6%. With `Cc1nc2scc(-c3ccccc3)n2c(=O)c1CCO`, the growth was 112%. Then `CCCCCCCC/C=C\CCCCCCCCOc1ccccc1CC(=O)NCC[N+]1(C)CCCC1`, with 2.25% (active).

As to `Cn1cc(-c2csc(-c3cn(CCNC(=O)OC(C)(C)C)c4ccc(F)cc34)n2)c2cccnc21`, the growth is 42.7%.

In the case of `CCCCOc1nc2ccc(Cl)cc2cc1/C=C/C(=O)/C=C/c1ccc(OC)cc1`, the growth is 89.5%. Consider `COC(=O)CC1=C(C)/C(=C/c2[nH]c(-c3ccc[nH]3)cc2OC)N=C1C`, for which the growth was -29.2% (active).

Regarding `COc1ccc(Nc2nc(SC)nc(-c3cccc([N+](=O)[O-])c3)c2C#N)cc1`, the growth is 112%. Then `O=c1oc2c3ccc4cnccc4c3[nH]c2c2ccccc12`, with 27.1%. Then `CCNCc1ccc(O)c2ncccc12`, with 13.1%. For `C[C@H]1C=C(C[C@@H](O)CCCCCCCCCC[C@@H](O)[C@H]2CCC(=O)O2)C(=O)O1` the value was 102%. For the compound `CN(C)S(=O)(=O)n1cnc([C@@H]2[C@@H]3C(=O)OC[C@@H]3C[C@]23N=CN(Cc2ccccc2)C3=O)c1`, the growth is 123%.

`CCc1nc(N)nc(N)c1C#CC(C)c1cc(-c2ccnc(C)c2)c2oc(C)nc2c1` (stereo not given): the growth is -42.4% (active). Then `Cn1[nH]cc(/C=N/C(N)=O)c1=O`, with 110%; and `N#C/C(=C\c1ccc(-c2ccc(Cl)cc2)o1)c1nc(-c2ccco2)cs1`, with 92.3%. For `COc1ccc(C2CC(c3ccc(OC)c(OC)c3)=NN2C(=O)c2cc(OC)c(OC)c(OC)c2)cc1` (stereo not given) the value was 5.49% (active); for `C#CCOC(=O)C(N)CSSCC(N)C(=O)O` (stereo not given), 120%. For `CC(C)C(C)C(N)C(=O)O` (stereo not given), the growth is 97.9%. Then `O=C(Cn1c2ccccc2c2ccncc21)N/N=C/c1c[nH]c2ccccc12`, with 74.5%; and `COc1ccc(-c2cnc(SCC(=O)Nc3ccc(-c4nc5ccccc5s4)cc3)n2-c2ccc(OC)cc2)cc1`, with 106%. With `COc1cc(/C=C/C(=O)c2ccc(Oc3ncnc4ccccc34)cc2)cc(OC)c1OC`, the growth was 54.3%.

In the case of `O=C1c2cc3c(cc2-c2c1c1ccc(F)cc1c(=O)n2C[C@H](O)[C@H](O)[C@H](O)CO)OCO3`, the growth was -14.8% (active).

Take `COc1cc(Cl)cc(-c2nn(C(=O)NS(=O)(=O)c3ccc(Cl)cc3)cc2-c2ccncc2)c1`: the growth is 94.8%. Then `Cc1ccc(C2=NN(c3ccc(S(C)(=O)=O)cc3)C(=O)CC2)cc1`, with -12% (active); and `CCOC(=O)[C@@H]1CSC(CC)=C(C(=O)O)N1`, with -17.3% (active); and `OCCNc1nc(NCCO)nc(Nc2ccc(C3=NN(c4cc(Cl)cc(Cl)c4)C(c4ccc(C(F)(F)F)cc4)C3)cc2)n1` (stereo not given), with 16.7%. On to `CC[C@H](Nc1ncnc2nc[nH]c12)c1nc2cccc(F)c2c(=O)n1-c1ccccc1`, for which the growth was 66.8%.

The values are drawn from PubChem BioAssay (NCI).
